Measured values: PubChem BioAssay AID488890 (Southern Research Specialized Biocontainment Screening …, 2010)
Screen size: about 320,000 compounds; about 1,300 (0.41%) were called active. Not shown: some 3% with an inconclusive outcome. How the calls were made is not given here. These entries were drawn from the full list. Potency and affinity values are given separately.

assay: growth inhibition of non-replicating M. tuberculosis (AID 488890); details: Mycobacterium tuberculosis non-replicating, at 25 µM, stronger effect = higher value;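 further: plate controls were DMSO cells for no effect and high antibiotic wells for full effect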

| Compound | inhibition [%] |
| --- | --- |
| O=C(NN=C1CCCC1)c1ccccc1O | 8.13 |
| CCOC(=O)N1CCC(=NNC(=O)c2cc3ccccc3cc2O)CC1 | 31.9 |
| Cc1ccc(Cn2c(=N)n(CC(O)c3ccco3)c3ccccc32)cc1 (configuration not stated) | 18.9 |
| N=c1n(Cc2ccccc2)c2ccccc2n1CC(O)c1ccco1 (configuration not stated) | 2.91 |
| CC1CCC/C(=C\Nc2ccc(O)cc2)C1=O (configuration not stated) | 13.7 |
| CC1CCC/C(=C\Nc2ccc(C(=O)O)cc2)C1=O (configuration not stated) | -12.5 |
| O=C1c2cccc(OCC(=O)N3CCCc4ccccc43)c2CCN1Cc1cccnc1 | 15.4 |
| O=C(NC1CCCCC1)c1cc(-c2cccs2)on1 | 43.1 |
| O=C(NC1CCCC1)c1cc(-c2ccccc2O)on1 | 4.68 |
| CN(Cc1cccs1)C(=O)COC(=O)CNC(N)=O | 2.55 |
| O=C(c1ccccc1)c1cncc(Br)c1 | 19 |
| CCc1ccc(C(=O)c2cncc(Br)c2)cc1 | 70 |
| Cc1ccc(C)n1-c1ccc(N2CCOCC2)c([N+](=O)[O-])c1 | -3.61 |
| Cc1nn(C)c(C)c1NC(=S)Nc1ccc(S(=O)(=O)Nc2ncccn2)cc1 | -12.7 |
| CCC/C=C(\CCC)C(NC(=O)CCc1ccccc1)c1ccc(C(F)(F)F)cc1 (configuration not stated) | -8.64 |
| Cc1cc(C(c2ccc(O)cc2)c2cc(C)c(O)cc2C)c(C)cc1O | 19.6 |
| Cc1ccc(O)c(C)c1 | -0.5 |
| CN(C)CCCn1c(-c2ccccc2)nc(=S)c2c1CCCC2 | 3.62 |
| CN(C)CCN1C(=O)C2C(C(=O)Nc3cc(Cl)cc(Cl)c3)C3C=CC2(O3)C1C(=O)NC1CCCCC1 (configuration not stated) | 5.38 |
| COc1ccc(OCCCC(=O)OCC(=O)Nc2nnc(-c3ccccc3)o2)cc1 | 24.6 |
| CC(C)c1ccc(OCC(=O)NCCO)cc1 | -10.9 |
| Cc1cccc(N2CCN(Cc3ccoc3)CC2)c1C | 11.8 |
| Cc1ccccc1N1CCN(Cc2ccc(Br)o2)CC1 | 35.5 |
| Clc1ccccc1N1CCN(Cc2ccc(Br)o2)CC1 | 19.6 |

| Compound | inhibition [%] |
| --- | --- |
| Cc1cccc(N2CCN(Cc3ccc(Br)o3)CC2)c1C | 51.8 |
| Cc1ccc(CN2CCN(c3ccccc3Cl)CC2)o1 | -0.79 |
| Cc1ccccc1N1CCN(Cc2cc3c(cc2[N+](=O)[O-])OCO3)CC1 | 45.5 |
| CCOc1ccc(N=C2SCC(=O)N2CC)cc1 | 25.3 |
| O=C(Nc1cccc([N+](=O)[O-])c1)NC1CCS(=O)(=O)C1 (configuration not stated) | -1.42 |
| CSc1ccccc1NC(=O)CN(C)CC(=O)Nc1c(F)cccc1F | 6.62 |
| O=C1c2cccc3cccc(c23)C(=O)N1CCCc1n[nH]c(=S)n1-c1ccccc1 | -14.7 |
| C=CCN(C)NC(=O)Nc1ccccc1 | 6.98 |
| Cc1c(NC(=O)CCCCCN2C(=O)c3ccccc3C2=O)c(=O)n(-c2ccccc2)n1C | -3.66 |
| COc1cc(C(=O)N2CCC(NC(=O)C(Cc3ccccc3C)NC(C)=O)CC2)cc(OC)c1OC (configuration not stated) | 3.5 |
| COC(=O)Cn1c(C)nc([N+](=O)[O-])c1Br | -5.82 |
| Cc1nc([N+](=O)[O-])c(Br)n1CC(=O)c1cccc([N+](=O)[O-])c1 | 68.4 |
| Cc1c(Br)c([N+](=O)[O-])nn1CC(=O)c1ccccc1 | -6.01 |
| Cc1nc([N+](=O)[O-])cn1CC(=O)c1ccc(Cl)cc1 | -12.5 |
| COc1ccc(OC)c(C(c2nnnn2CC2CCCO2)N2CCN(C)CC2)c1 (configuration not stated) | 9.88 |
| COc1ccc(F)cc1S(=O)(=O)Nc1ccncc1 | 10.8 |
| N/C(COc1ncn(-c2ccccc2)n1)=N\S(=O)(=O)c1ccccc1 | 20.4 |
| CCOC(=O)C1CCCN(Cc2nc(N)nc(Nc3ccccc3)n2)C1 (configuration not stated) | 42 |
| O=C(NC1CC1)c1nc2c(nnn2Cc2ccccc2Cl)c(=O)[nH]1 | 17.4 |
| O=C(NC1CCCC1)c1nc2c(nnn2Cc2ccccc2Cl)c(=O)[nH]1 | 79.4 |
| Cn1c(CCc2ccccc2)nnc1SCC(=O)N1CCCC1 | -11.6 |
| O=C1NC2(CCCCC2)N=C1c1ccccc1 | -21.1 |
| N#CC(C#N)=c1ccc2c(c1)N1C(c3ccccc3)=CC(c3ccccc3)C3CCCCC31N=2 (configuration not stated) | -0.07 |
| CCOc1ccc(OCC(O)CNC2CCN(Cc3ccccc3)CC2)cc1 (configuration not stated) | 35 |

| Compound | inhibition [%] |
| --- | --- |
| CC(C)(c1ccccc1)c1ccc(OCC(O)CN2CCCC2)cc1 (configuration not stated) | 50 |
| CC(C)(C)c1ccc(-n2ncc3c2CCCC3NC(=O)CN2CCOC2=O)cc1 (configuration not stated) | 10.9 |
| COC(=O)Nc1ccc(S(=O)(=O)N2c3ccccc3CCC2C)cc1 (configuration not stated) | 47.6 |
| Cc1ccc(S(=O)(=O)N2CCC(C(=O)OC(C)C(=O)N(C)c3ccccc3)CC2)cc1C (configuration not stated) | 36 |
| CCCCOc1ccc(Cn2c(=O)oc3ccccc32)cc1 | 59 |
| CC(C)Oc1ccc(Cn2c(=O)oc3ccccc32)cc1 | 72 |
| CCSc1ncc(C)cc1[N+](=O)[O-] | -10.3 |
| O=C(c1cccs1)N1CCN(Cc2ccccn2)CC1 | -6.8 |
| Cc1cccc(Cn2c(Cc3ccccc3)nc3ccccc32)c1 | 46.2 |
| CCOC(=O)COc1cc(N2C(=O)CSCC2=O)c(Cl)cc1Cl | -8.36 |
| COCCOc1cc(N)c(Cl)cc1Cl | 10.4 |
| CN(C)/C=N/c1ncc(-c2ncc(C(F)(F)F)cc2Cl)cn1 | -8.2 |
| CCn1nccc1C(=O)Nc1cccc(C)c1C | 5.9 |
| COc1ccc(CC(C)CC(=O)Nc2ccc(OC)cc2)cc1 (configuration not stated) | 49.1 |
| Cc1ccc2c(c1)c(C1=NC(=S)NC1=O)c(O)n2C | -2.45 |
| O=C1N=c2ccccc2=C1c1[nH]c(=S)[nH]c1O | 9.01 |
| O=C1N=c2ccccc2=C1c1c(O)[nH]c2c(C(F)(F)F)cccc12 | 27.4 |
| C=CCn1c(O)c(C2=c3ccccc3=NC2=O)sc1=Nc1ccc(O)cc1 | 30.7 |
| C=CCn1c(O)c(N=O)c2ccccc21 | -1.03 |
| CCn1c(O)c(C2=c3ccccc3=NC2=O)c2cc(Br)ccc21 | 73.8 |
| CC(C(=O)N1CCN=C1c1ccccc1)N1C(=O)c2ccccc2C1=O (configuration not stated) | -7.08 |
| O=C(CN1C(=O)NC2(CCCCC2)C1=O)Nc1ccc(Cl)cc1 | -0.81 |
| C/C(=N/NC(=O)CCC(=O)Nc1ccc(Br)cc1)c1ccc(Br)cc1 | -21.4 |
| O=C(NNC(=O)c1ccco1)c1ccccc1 | -6.91 |

| Compound | inhibition [%] |
| --- | --- |
| O=C(NCc1ccccc1)c1ccco1 | 64.3 |
| Cc1ccc(/C=C2\SC(=S)N(CCC(=O)NCCCN3CCOCC3)C2=O)cc1 | 8.18 |
| CCOc1ccc(C(=O)c2cc([N+](=O)[O-])ccc2Cl)cc1 | 6.56 |
| O=C(c1ccc(S(=O)(=O)Nc2ccccc2)cc1)N1CCC1 | -11.7 |
| CCCNC1=C(C)C(=O)C2=C(C1=O)C(COC(N)=O)[C@]1(OC)C3NC3CN21 (some centres not stated) | 55.1 |
| COc1cccc2cc(C(=O)NCc3ccc(Cl)cc3)c(=O)oc12 | 57.8 |
| COc1ccc(CCNC(=O)c2cc3cccc(OC)c3oc2=O)cc1OC | 0.35 |
| CCN(CC)c1ccc2cc(C(N)=O)c(=N)oc2c1 | 31.1 |
| CCN(CC)c1ccc2cc(C(C)=O)c(=O)oc2c1 | 3.33 |
| Cn1c(=O)c(=O)n(C)c2cc(S(=O)(=O)N3CCN(Cc4ccccc4)CC3)ccc21 | 5.19 |
| Nc1nc(-c2ccc3ccccc3c2)c(C2(O)C(=O)Nc3c(Br)cc(F)cc32)s1 (configuration not stated) | 0.16 |
| COc1ccc(Cl)cc1NC(=O)CSc1nc(=O)n(CCN(C)C)c2c1CCCC2 | 16.1 |
| Clc1ccccc1N/N=C/c1ccc2c(c1)OCO2 | 28.4 |
| CC(=O)N(C1=C(N)C(=O)c2ccccc2C1=O)c1ccccc1 | 4.83 |
| CN(CC(=O)NCCc1ccc(F)cc1)Cc1ccccc1 | 20.9 |
| CC(CCc1ccccc1)NC(=O)CN(C)Cc1ccc(F)cc1 (configuration not stated) | 18 |
| CCC(=O)N(C1=C(NC(C)C)C(=O)c2ccccc2C1=O)C(C)C | 8.66 |
| COC(=O)/C(=C/c1c[nH]c2ccccc12)[N+](=O)[O-] | 9.02 |
| COc1ccc2cc(Br)ccc2c1CC(=O)NCC1CCCO1 (configuration not stated) | 14.2 |
| O=S(=O)(c1ccc2c(c1)OCCO2)N1CCN(S(=O)(=O)c2ccco2)CC1 | 16.7 |
| c1ccc(-c2ccc(SCc3cccnc3)nn2)nc1 | 63.6 |
| c1ccc(CSc2ccc(-c3ccccn3)nn2)nc1 | 36.2 |
| CCOC(=O)/C=C/C(=O)OCC(=O)Nc1ccc(Cl)cn1 | 0.76 |
| CS(=O)(=O)c1cnc(-c2ccccc2)nc1Oc1ccc(Cl)cc1 | -7.01 |

| Compound | inhibition [%] |
| --- | --- |
| O=P(O)(CCc1ccncc1)CN1CCCCC1 | -7.55 |
| COc1ccccc1/C=N/Nc1cc(C)nc2ccc(C)cc12 | -9.66 |
| Cc1cc(N/N=C/c2ccc(N(C)C)cc2)c2ccccc2n1 | -1.58 |
| COc1cccc2c(N/N=C/c3ccccc3)cc(C)nc12 | 3.67 |
| COc1ccc2nc(C)cc(NCc3ccc(F)cc3)c2c1 | 38.9 |
| COc1ccc(Nc2cc(C)nc3ccc(OC)cc23)cc1 | 41.2 |
| COc1ccc(Nc2cc(C)nc3ccccc23)cc1 | 36.9 |
| COc1ccc(C(=O)COC(=O)C(CCSC)NC(=O)COc2ccccc2)c(OC)c1 (configuration not stated) | 30.9 |
| COc1ccccc1OCC(=O)NCc1n[nH]c(=O)c2ccccc12 | -15.2 |
| O=C(COc1cccc2c1CCN(Cc1ccccc1)C2=O)N1CCCCC1 | 10.8 |
| CCCC(=O)C1=C(O)C(C(=O)OC)C(C)(C)CC1=NCCc1ccc(OC)c(OC)c1 (configuration not stated) | 19 |
| CCOc1ccc(-c2csc(NC(=O)CSCC(=O)O)n2)c2ccccc12 | 11.9 |
| Cc1cccc(N/C(N)=N/c2nc(CSc3ccc(Cl)cc3)cc(=O)[nH]2)c1 | -0.84 |
| CN(Cc1ccc(F)cc1)C(=O)C(Cc1ccccc1)NC(=O)c1ccccc1 (configuration not stated) | -6.89 |
| COc1ccc(Cc2nnc(NC(=O)c3ccc(C)cc3)s2)cc1OC | -7.61 |
| CC(C)c1ccc(C2/C(=C(/O)c3ccccc3)C(=O)C(=O)N2CCCN2CCOCC2)cc1 (configuration not stated) | 3.66 |
| Cc1ccc(S(=O)(=O)NC(CC(C)C)C(=O)Nc2ccncc2)cc1 (configuration not stated) | 0.09 |
| CCOc1ccc(OCC(=O)c2c(O)c3ccccc3oc2=O)cc1 | 29.5 |
| O=C(c1c(O)c2ccccc2oc1=O)C1CCC1 | 39 |
| COc1ccc(OCC(=O)c2c(O)c3ccccc3oc2=O)cc1 | 23.3 |
| CC(=N)c1c(O)c2ccccc2oc1=O | -3.72 |
